This passage reports Potency results from PubChem BioAssay (NCATS).

The structures appear in SMILES notation. Results filed as inconclusive are left out. A call without a number means that no potency is given here. Active and inactive are the calls of the source. Calls come from the whole dose curve; as a rule, active = well fitted inhibition curve with a large enough effect; inconclusive = small, poorly fitted or top-dose-only effect; inactive = no such curve, though single readings can be large or run the other way.
Potency is the fitted concentration of half-maximal effect.

The nature of the assay: qHTS for Inhibitors of the Aldehyde Dehydrogenase Family (ALDH1A2, ALDH1A3, ALDH2, ALDH3A1) (AID 2061307). For Potency: test system not described further here. Note: nearly all actives have a fitted effect of over 50% in size. The settings on record: ALDH inhibition qHTS; series mostly up to 50.3 µM. (In general: qHTS replaces the single test concentration by a dilution series.)
As for `CC(=O)c1c(C)n(-c2ccc(N(C)C)cc2)c2ccc(O)cc12`, the Potency result is “inactive”.

`COc1ccc(C2Nc3c(OC)ccc(OC)c3C(=O)N2Cc2ccccc2)cc1COc1ccc(NC(C)=O)cc1` (stereo not drawn): the Potency was 2.83 µM (active).

On to `O=C(Nc1cccnc1Cl)c1cc(-c2cccc(Cl)c2)on1`, for which the Potency entry is “inactive”.

In the case of `NS(=O)(=O)c1ccc(Nc2cn[nH]c2-c2cccc(-c3ccccc3)c2)cc1`, the Potency entry was “inactive”.

Turning to `Cn1ccc(=Nc2ccc(NC(=O)c3ccc(N=c4ccn(C)c5ccc([N+](=O)[O-])cc45)cc3[N+](=O)[O-])cc2)cc1`, the Potency is 5.65 µM (active).

As to `COc1ccc(N2CCN(C(=O)c3cnc(N4CCCCC4)c4ccccc34)CC2)cc1`, the Potency result is “inactive”.

In the case of `CCOc1ccccc1-n1c(CN2CCN(C(=O)c3ccco3)CC2)nc2cc(OC)c(OC)cc2c1=O`, the Potency result was “inactive”.

For `CSc1sc(C(=O)NN)c2c1C(O)CCC2` (stereo not drawn), the Potency was 22.5 µM (active).

Regarding `COc1cccc(-c2cnc(N3CCC(C(N)=O)CC3)s2)c1`, the Potency entry is “inactive”.

Regarding `O=C1CCc2ccc(NC(=O)c3ccn(-c4ccccc4F)n3)cc2N1`, the Potency result was “inactive”.

As for `CC(=O)Nc1ccc(OCc2cn(CC(=O)c3ccc(O)cc3)nn2)cc1`, the Potency entry was “inactive”.

For the molecule `O=C(N/N=C/c1ccc(Sc2cccc3cccnc23)o1)c1cccc(F)c1`, the Potency is 7.12 µM (active).

Take `CN1CCN(CC(=O)N2c3ccc(S(=O)(=O)NCCNC(=O)OC(C)(C)C)cc3C(=O)Nc3cccnc32)CC1`: the Potency entry is “inactive”.

With `O=C(Nc1ncc(CN2CCCCC2)s1)c1ccc(-c2cccc([N+](=O)[O-])c2)o1`, the Potency was 11.3 µM (active).

For the molecule `c1ccc(CCN(Cc2ccccc2)C2CCN(C3CCCCC3)CC2)cc1`, the Potency is 7.94 µM (active).

Turning to `Cn1ccc(=Nc2ccc(NC(=O)c3ccc(N=c4ccn(C)c5ccc([N+](=O)[O-])cc45)cc3)cc2)cc1`, the Potency was 8.96 µM (active).

In the case of `N#Cc1ccsc1NC(=O)c1ccn(-c2ccccc2F)n1`, the Potency was 1 µM (active).

For the molecule `NC(=O)Nc1ccc(CNC(=O)C2Cc3ccccc3O2)cc1` (stereo not drawn), the Potency entry was “inactive”.

On to `Clc1ccc(-c2noc3ncnc(N4CCCCC4)c23)cc1`, for which the Potency is 11.3 µM (active).

As to `COc1cc(O)c(C(CC(=O)N2CC(C)CC(C)C2)c2ccccc2Cl)c(OC)c1` (stereo not drawn), the Potency was 1 µM (active).

As to `Cc1cc(=O)n2[nH]c(NC(=O)c3ccccc3)nc2n1`, the Potency result was “inactive”.

With `COc1ccc(OC)c(NC(=O)c2cc(C3CC3)nc3c2c(C)nn3-c2ccc(C)cc2)c1`, the Potency result is “inactive”.

Regarding `O=C(O)c1csc(-n2[nH]c(-c3ccc(F)c(Cc4ccccc4)c3)cc2=O)n1`, the Potency is 22.5 µM (active).

For `O=C(Cn1c2ncccc2c(=O)n1-c1ccccc1)Nc1ccc(Cl)cc1C(F)(F)F`, the Potency result was “inactive”.

For the molecule `NNC(=O)c1ccc2ccccc2n1`, the Potency entry is “inactive”.

Take `CC(Sc1nc2nn(C3COC3)cc2c(=O)n1-c1ccccc1)c1ccccn1` (stereo not drawn): the Potency result is “inactive”.

For `CCS(=O)(=O)c1nc(-c2ccc(Cl)cc2)cc(C(F)(F)F)n1`, the Potency is 4.47 µM (active).

Regarding `Fc1cccc(F)c1CNCc1cccnc1-n1cccn1`, the Potency is 3.98 µM (active).

Consider `O=C(O)c1csc(-n2nc(-c3ccc(F)c(F)c3)cc2Cc2nn[nH]n2)n1`, for which the Potency result is “inactive”.

For the molecule `Cc1ccc(C)n1-c1sccc1C#N`, the Potency was 7.12 µM (active).

With `Cc1ccccc1Cn1cnc2cc(-c3cccc(NC(=O)Cc4ccccc4)n3)ccc21` (tested in a mixture with another compound), the Potency result was “inactive”.

Take `O=C(Nc1ccc(CCO)cc1)c1ncoc1-c1ccccc1Cl`: the Potency entry was “inactive”.

For the molecule `CN1CCN(c2ccc3ncc(Nc4ccc(Cl)c(C(F)(F)F)c4)n3n2)CC1`, the Potency is 28.2 µM (active).

Turning to `COc1ccc(-n2c(CSCc3ccccc3)c(C(C)=O)c3cc(O)ccc32)cc1`, the Potency entry is “inactive”.

`O=C(Nc1ccccc1OC(F)(F)F)c1csc(-c2ccc(F)cc2)n1`: the Potency entry was “inactive”.

As to `COc1ccc(CC2NCCC3=CC(=O)CCC32)cc1O` (stereo not drawn), the Potency entry was “inactive”.

Take `OC[C@H]1O[C@@H](OCc2ccccc2)[C@H](O)[C@@H](O)[C@H]1O`: the Potency entry is “inactive”.

With `O=C(Nc1ccc2oc(-c3cccnc3)nc2c1)c1ccc(-c2ccccc2)o1`, the Potency entry was “inactive”.
